PubChem BioAssay AID1159580 (chemical genetic matrix, 2015)
The whole screen tested about 5,500 compounds, of which about 2,000 (36%) were called active. Inconclusive results (about 18%) are left out. No stated cut-off is given here; in the data, active means normalized growth mostly below about 0.91 (no sharp cut-off); inconclusive means no clear call, values can overlap the other calls; inactive means mostly above about 0.92. The list shows a part of the results.

Assay: chemical genetic growth profiling, strain panel (AID 1159580);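 further: tested at 20 µM; growth read once vehicle control cultures reached saturation at 30 °C; 1 = growth at the plate median or of vehicle wells; lower values mean less growth of the strain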
Settings: S. cerevisiae deletion strains, growth OD

Measured: normalized growth

CC(=O)NBr
inactive: locus YAL013W, strain DEP1, active compounds read low 1.02 | locus YAL040C, strain CLN3, active compounds read low 0.995 | locus YDR363W, strain ESC2, active compounds read low 1.01 | locus YER002W, strain NOP16, active compounds read low 1.01 | locus YGR078C, strain PAC10, active compounds read low 1.01 | locus YMR263W, strain SAP30, active compounds read low 1 | locus YNL128W, strain TEP1, active compounds read low 1.01 | locus YNL175C, strain NOP13, active compounds read low 1.01 | locus YNL197C, strain WHI3, active compounds read low 0.997 | locus YNL224C, strain SQS1, active compounds read low 1.01 | locus YOR083W, strain WHI5 (second series), active compounds read low 1.01 | locus YPL055C, strain LGE1, active compounds read low 0.999
